Sfp inh: qHTS Assay for Inhibitors of Bacillus subtilis Sfp phosphopantetheinyl transferase (PPTase) | Biochemical Sfp PPTase activity, qHTS | Potency, µM, inactives show largest response in the series, negative = inhibition, actives largely listed as inhibitors | 310,000 compounds, 3.5% hits;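 note: the enzyme is Sfp with the accession as filed and its product quenches rhodamine fluorescence; potency is the fitted concentration of half-maximal effect; 0% = enzyme reaction without inhibitor and -100% = no enzyme wells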
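Compounds were incubated with enzyme (final 15 nM) for 15 min at room temperature before substrate addition started the reaction. Fluorescence at 525 nm excitation, 598 nm emission was recorded immediately and after 30 minutes.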
PLK1 PBD block: qHTS for Inhibitors of PLK1-PDB (polo-like kinase 1 - polo-box domain): Primary Screen; Plk1 PBD binding of FITC phosphopeptide, fluorescence polarization; Potency, µM, inactives show max response, negative = inhibition, hits mostly inhibitors; 360,000 compounds, 2.8% hits; AID 720504, 2013; note: potency is the fitted concentration of half-maximal effect; series mostly up to about 57 µM; nearly all actives have a fitted effect of over 65% in size
Mm-Cpn inhibitor: Inhibitors of TCP-1 ring complex (TRiC) of Methanococcus maripaludis (MmCpn): qHTS; 330,000 compounds, 0.031% hits; purified Mm-Cpn ATPase, ADP Transcreener TR-FRET; Potency, µM (titrated, usually from 76.9 µM), without a hit: at the highest dose activity, negative = inhibition, most hits filed as inhibitors; note: potency is the fitted concentration of half-maximal effect; nearly all actives have a fitted effect of over 80% in size
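Quantitative HTS used 25 nM Mm-CPN and 10 uM ATP in magnesium/KCl Tris buffer, pH 7.4, with 1 mM DTT. Hydrolysis ran 30 min at 37°C; ADP was read by HTRF.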
VDR inhibitor: Inhibitors of the vitamin D receptor (VDR): qHTS; Vitamin D3 receptor (Homo sapiens), P11473; VDR-SRC2-3 peptide fluorescence polarization, 2 h; Potency, µM, without a hit: max response, negative = inhibition, actives largely listed as inhibitors; 400,000 compounds, 0.93% hits; note: potency is the fitted concentration of half-maximal effect
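Measured by FP: displacement of SRC2-3 coactivator peptide from VDR by library compounds, following a two-hour ambient incubation.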
G9a block: qHTS Assay for Inhibitors of Histone Lysine Methyltransferase G9a; G9a H3K9 monomethylation, AlphaScreen, 2 h; Potency, µM (highest dose often 102 µM), without a hit: at the highest dose activity, negative = inhibition, actives largely listed as inhibitors; 350,000 compounds, 8.8% hits; AID 504332, 2011; note: potency is the fitted concentration of half-maximal effect; nearly all actives have a fitted effect of over 75% in size
Target sequence (Q96KQ7 913-1193 limits assumed): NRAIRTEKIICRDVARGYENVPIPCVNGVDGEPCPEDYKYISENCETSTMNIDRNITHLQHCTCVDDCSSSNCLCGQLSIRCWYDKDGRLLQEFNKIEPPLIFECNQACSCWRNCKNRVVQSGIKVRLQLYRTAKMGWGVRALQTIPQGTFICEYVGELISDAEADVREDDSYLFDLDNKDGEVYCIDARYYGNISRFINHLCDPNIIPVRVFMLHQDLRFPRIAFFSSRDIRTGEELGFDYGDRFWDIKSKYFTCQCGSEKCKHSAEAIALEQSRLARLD
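Methyltransferase reactions run at room temperature for 2 h (20 nM enzyme, 500 nM biotin-H3K9 peptide, 20 uM SAM) after a 15 min compound preincubation; product detected by AlphaScreen beads and anti-H3K9me1 antibody.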
CCT modulator: High-Throughput Screening for Modulators of Cytosolic Chaperonin Activity. purified chaperonin ATPase assay, HTRF ADP detection, 30 min. activity change, % (no concentration beside the values), hits read low. 360,000 compounds, 0.3% hits. AID 651819, 2012; in the data active = activity change below about -30%
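TRiC at 40 or 20 nM final (batch-dependent) in 30 mM Tris pH 7.4, 100 mM KCl, 5 mM MgCl2, 1 mM DTT, with compound at single 76 uM and 10 uM ATP, 30 min at 37 deg C. ADP detected by HTRF Transcreener, 665/615 ratio.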
An asterisk follows results filed as active; ? = inconclusive; . = no result given; [ ] = dose if it differs, or a comment. Shown are actives, neighbours in structure and some others; about 10% of the full set was active somewhere. Unless noted, calls come from the whole dose curve; as a rule, active = well fitted curve in the direction sought with a large enough effect; inconclusive = small, poorly fitted or top-dose-only effect, or another doubt; inactive = no such curve, though single readings can be large; an effect the other way counts as inactive or inconclusive. Unless noted, % is set by controls: 0 for no effect and ±100 for the full control effect.

SMILES | Sfp inh | PLK1 PBD block | Mm-Cpn inhibitor | VDR inhibitor | G9a block | CCT modulator
CCOc1cc(CN2CCN(c3ccc(C(C)=O)cc3)CC2)ccc1OC | 79µM* | -13% | -2% | -9% | 32µM* | -5
Cc1nc2c3ccccc3nc(NNC(=O)CCC(=O)N3CCN(c4cc(Cl)ccc4C)CC3)n2n1 | . | . | . | 10% | 1%[59 µM] | .
O=C(NS(=O)(=O)c1ccccc1Cl)c1ccc[nH]1 | 1% | . | 0% | . | 79µM* | .
OC(CC#CCN1CCCC1)(c1ccccc1)c1ccccc1 | 0% | -6% | 3% | 15% | 28µM* | 2
COc1ccccc1NS(=O)(=O)c1cc(NC(=O)c2ccncc2)ccc1N1CCCC1 | 14µM* | 17µM* | 2% | ? | 7.9µM* | -2
COc1ccccc1CNC(=O)Cn1c(=O)ccc2cc(S(=O)(=O)N3CCCC3)ccc21 | . | . | . | 5% | 16%[59 µM] | .
C=CCn1c(C)cc(-c2csc(NC(=O)C3=COCCO3)n2)c1C | . | -7% | -1% | -19% | 45µM* | -1
CCOC(=O)c1ccc(NC(=O)c2c(NC(C)=O)sc3c2CCC(C)C3)cc1 (stereo not given) | . | . | . | -5% | ? | .
Oc1ccc(/C=N/Nc2nn3cnnc3c3ccccc23)cc1 | 56µM* | -4% | -2% | 0% | . | -1
Cn1ccc(C(=O)Nc2sc3c(c2C(N)=O)CCCCC3)n1 | 32µM* | ? | 2% | 3% | 22µM* | 0
O=c1cc(COc2ccccc2Cl)nc2scc(-c3ccccc3)n12 | . | . | . | -4% | 1%[59 µM] | .
CCc1ccc(NC(=O)CCS(=O)(=O)c2cccc3nsnc23)cc1 | 79µM* | -24% | 0% | -2% | 40µM* | 0
CCN1CCN(CC(=O)Nc2ccc(C(C)=O)cc2)CC1 | ? | -4% | -1% | 6% | 2%[2.33 µM] | 1
N#Cc1c(-c2ccccc2)[nH]c(=S)[nH]c1=O | 50µM* | -5% | -2% | 4% | -42%[12.7 µM] | -1
O=C(CCN1C(=O)/C(=C\c2ccccc2)SC1=S)NCCCN1CCOCC1 | -8% | -7% | 2% | -20% | . | -2
CN(C)C(=O)/N=N/C(=O)N(C)C | . | . | . | 6.3µM* | 2.7µM* | .
CCCN1C(=O)/C(=C/c2ccncc2)SC1=S | 56µM* | -17% | 2% | ? | 45µM* | -3
CCOc1ccc2c(c1)[C@@H]1C=CC[C@@H]1[C@H](c1ccccc1Cl)N2 | . | . | . | 6% | 11µM* | .
COc1ccc(N2C(=O)[C@@H]3[C@H](C2=O)[C@H](C(=O)c2ccc(OC(C)=O)cc2)N2N=CC=C[C@@H]32)cc1 | -23% | . | -1% | . | 3.5µM* | .
FC(F)Oc1ccc(-c2csc(NNC3=NCCCCC3)n2)cc1 | 22µM* | 3.8µM* | 0% | ? | 13µM* | -8
COc1ccc(C(C)NS(=O)(=O)Cc2ccccc2)cc1 (stereo not given) | 2% | -11% | -2% | -10% | 50µM* | 1
COC(=O)Cn1c(C)nc2ccccc21 | -2% | -2% | 2% | 3% | -3% | -4
CC1=C(C(=O)Nc2ccc(C)cc2C)C(c2ccc(O)cc2)n2nnnc2N1 (stereo not given) | . | . | . | -8% | -26%[59 µM] | .
O=S(=O)(Nc1nnc(C(F)(F)F)s1)c1ccc(Cl)cc1 | 18% | -18% | -1% | -30% | -15% | -2
CCOC(=O)Cc1ccc(NC(=O)NCc2cccn2Cc2ccccc2)cc1 | . | . | . | 5% | 1%[59 µM] | .
SMILES | Sfp inh | PLK1 PBD block | Mm-Cpn inhibitor | VDR inhibitor | G9a block | CCT modulator
CCCCN(CC)CCNC(=O)C1CCCN(c2ncnc3onc(C)c23)C1 (stereo not given) | . | . | . | 4% | -26%[59 µM] | .
CN(Cc1ccccc1)c1nnc(NC(=O)Nc2cccc(Br)c2)s1 | . | . | . | 3% | -7%[59 µM] | .
Cc1ccc2nc3cc([N+](=O)[O-])cc([N+](=O)[O-])c3cc2c1 | 10% | 0.95µM* | -2% | -21% | -14%[59 µM] | -3
COc1cccc(CN2CC(C(=O)NCCc3ccc(C)o3)CCC2=O)c1 (stereo not given) | ? | -7% | 3% | ? | 40µM* | -2
COCCCn1c(=O)c2ccccc2n2c(=S)[nH]nc12 | 79µM* | 0% | -2% | 3% | 8.9µM* | 2
CCOC(=O)N1CCN(Cc2cc(=O)oc3ccc(Cl)cc23)CC1 | 4% | -1% | -1% | 3% | 56µM* | -9
O=C(c1ccc2c(=O)n(CC3CCCO3)c(=S)[nH]c2c1)N1CCN(C(=O)c2ccco2)CC1 (stereo not given) | . | . | . | 2% | . | .
Cc1nc(N2CCCCCC2)c2ccccc2n1 | 0% | -8% | 3% | 11% | ? | -1
Cc1ccc(CNC(=O)C2CC(c3cccc([N+](=O)[O-])c3)=NO2)o1 (stereo not given) | 45µM* | -10% | 0% | 7% | 4%[59 µM] | -1
COC(=O)c1ccc(NC(=O)c2ccc3c(c2)NC(=O)C2CCCN32)cc1 (stereo not given) | . | . | -15% | . | 10µM* | .
Cc1ccc(-n2nc(C(=O)N3CCN(c4ccccc4F)CC3)c(=O)n(C)c2=O)cc1 | . | . | . | 0% | -22%[59 µM] | .
COC(=O)[C@@H]1C[C@@H]2CC[C@@H](O)C[C@@H]2N1Cc1ccc(-c2ccccc2)cc1 | -1% | . | . | . | . | .
CCSCc1nc2ccccn2c1Br | -4% | -8% | 2% | -11% | 13µM* | -2
CC(Oc1ccc(Br)cc1)C(=O)Nc1ccc(S(=O)(=O)NC2=NCCCCC2)cc1 (stereo not given) | . | -1% | . | 6% | . | 1
COc1ccccc1CNC(=O)CCNS(=O)(=O)c1ccc2[nH]c(=O)oc2c1 | 19% | 34µM* | 1% | -16% | -2% | 0
